By AC50 is commonly meant the concentration at which the activity in the assay is half-maximal.

Activity calls are given as the source filed them. Rule for the calls: active = hit-call score of the fitted dose curve at least 0.9, where 1 is the maximum; inactive = score below 0.9.

Read-out in this experiment: ABC Transporter (ABCB1), ABCB1 (gene 5243)
As to the kind of experiment: LTEA_HepaRG_ABCB1: Life Technologies and Expression Analysis (LTEA) Assay for ABC Transporter (ABCB1) using HepaRG (AID 2283460). The following applies: mRNA level, 48 h; actives raise or lower the signal. As to the method:
LTEA_HepaRG is a cell based, multiplexed-readout assay that uses HepaRG, a human liver cell line, with measurements taken at 48 hours after chemical dosing on a 96-well plate.LTEA_HepaRG_ABCB1 is one of 102 assay component(s) measured in the LTEA HepaRG cell culture assay. It is a marker of Steatosis/NR mediated transport.Data from the assay component LTEA_HepaRG_ABCB1 was analyzed into 1 endpoint. This assay endpoint, LTEA_HepaRG_ABCB1, was analyzed with bidirectional fitting relative to DMSO as the negative control and baseline of activity. Using a type of inducible reporter, measures of mRNA induction for gain or loss-of-signal activity can be used to understand regulation of transcription factor activity. To generalize the intended target to other relatable targets, this assay endpoint is annotated to the transporter intended target family, where the subfamily is ABC transporter.
A total of 1060 chemcials from the ToxCast library were tested in eight-point concentration-response experiments. Cell culture and cytotoxicity assays were conducted at Thermo Fisher Scientific's Custom Services facility (Madison, WI). A single lot of human HepaRG cells (Thermo Fisher Scientific, Frederick, MD) was used for the cell culture experiments. 96-well format collagen type I coated plates of human HepaRG cells were prepared using established methods. Briefly, cryopreserved HepaRG cells were thawed, plated at a density of approximately 100,000 cells/well in HepaRG Thaw, Plate, and General Purpose media (HPRG770, Thermo Fisher Scientific), and incubated for 48 hours. 0.5% DMSO was selected as vehicle control to balance the requisite need of DMSO in HepaRG cultures to maintain differentiation (for example, baseline metabolism, proportions of hepatocytes vs. cholangiocytes), while enabling further hepatic receptor pathway activation (for example, PXR and CAR) in response to chemical exposure. 48 hours after plating, the culture medium was replaced with HepaRG Serum-Free Incudtion Media. Cells were exposed to each test chemical in duplicate and maintained in CO2 incubators for another 48 hours. Chemical plates were thawed to room temperature and 200x concentrations of treatment groups were prepared. 8-point conentration-reponse curves were made with the highest exposure at 100 uM, followed by half-log dilutions, all in 0.5% DMSO. Each test plate contained variouse controls, induction positive controls (1mM phenobarbital), cytotoxicity positive controls ([…] aflatoxin B1), vehicle controls (0.5% DMSO), and total lysis controls (0.5% DMSO). Cell morphology images were taken using an Essen IncuCyte FLR automated microscope, with six 96-well plates imaged in about 24 minutes. Images were captured and exported and JPEG files. Spent culture media was transfered to black-well plates for the LDH assay, and remaining media was sorted at -80 C for later use. Cells were treated with RLT buffer and frozen until shipped for gene expression analysis. Total RNA was isolated from the cell suspension in 75 uL of Buffer RLT (Qiagen, Germantown, MD 20874) by Quintiles/Expression Analysis (Durham, NC) using a custom isolation procedure. Total RNA from each plate well was transferred to a preamplification plate. Fluidigm's 96.96 Dynamic ArrayTM (Fluidigm, Amsterdam, the Netherlands) technology was used for gene expression analyses by quantitative reverse transcription polymerase chain reaction (qRT-PCR, performed by Quintiles/Expression Analysis, Durham, NC)89. Standard TaqManTM Assays (Applied Biosystems/ThermoFisher Scientific, Foster City, CA) were used to assess the expression of 93 genes selected based on their selectivity and sensitivity to important hepatic receptors known to be modulated by environmental chemicals; importance in human hepatocyte functionality; and hepatotoxicity. […]
`Nc1ccc(Cc2ccc(N)cc2)cc1`: the compound was called inactive.

Turning to `Clc1ccc(C(c2ccc(Cl)cc2)C(Cl)(Cl)Cl)cc1`, the AC50 was 50 µM (active).

With `O=Cc1ccco1`, the compound was classed as inactive.

With `[Cl-].[Cl-].[Hg+2]`, the compound was called inactive.

Turning to `CCCCOC(=O)c1ccccc1C(=O)OCc1ccccc1`, the call was inactive.

As to `Clc1ccc(C(c2ccc(Cl)cc2)C(Cl)Cl)cc1`, the AC50 was 31.6 µM (active).

`Oc1ccccc1Cl`: the outcome was inactive.

Consider `Nc1ccc([N+](=O)[O-])cc1`, for which the compound was classed as inactive.

With `CO[C@@H]1[C@H](OC(=O)NC(=O)CCl)CC[C@]2(CO2)[C@H]1[C@@]1(C)O[C@@H]1CC=C(C)C`, the compound was called inactive.

For `Cc1ccc(N)c(N)c1`, the outcome was inactive.

For `CCCSC(=O)N(CCC)CCC`, the outcome was inactive.

For the compound `CCN(CC)N=O`, the compound was called inactive.

Take `CCCCCOC(=O)c1ccccc1C(=O)OCCCCC`: the result was inactive.

Consider `CC(C)(C)OOC(C)(C)CCC(C)(C)OOC(C)(C)C`, for which the result was inactive.

Turning to `Cc1ccc(N)cc1`, the compound was called inactive.

As for `CS(=O)(=O)NC(=O)c1cc(Oc2ccc(C(F)(F)F)cc2Cl)ccc1[N+](=O)[O-]`, the AC50 was 0.644 µM (active).

As to `O=P(OCCCl)(OCCCl)OCCCl`, the result was inactive.

On to `Nc1ccc(Cl)cc1N`, for which the AC50 is 19.6 µM (active).

Turning to `Nc1ccc(N=Nc2ccccc2)cc1`, the AC50 was 15.5 µM (active).

In the case of `N#CC(Br)Br`, the call was inactive.

As for `c1ccc(C2CO2)cc1` (stereo not given), the compound was called inactive.

Turning to `CCCCCCCCn1sccc1=O`, the call was inactive.

Take `ClC1=C(Cl)[C@]2(Cl)[C@H]3[C@H]([C@@H]4C=C[C@H]3C4)[C@@]1(Cl)C2(Cl)Cl`: the compound was called inactive.

As to `CC(C)N(Cc1ccccc1)C(=O)C(C)(C)C`, the call was inactive.

As to `O=C(N[C@H](c1ccccc1)[C@@H]1CN2CCC1CC2)c1c(Cl)ccc(C(F)(F)F)c1Cl`, the AC50 was 13.5 µM (active).

`COC(=O)c1ccccc1N`: the outcome was inactive.

For the compound `[O-][Cl+]O`, the call was inactive.

As to `Cc1cc(N=Nc2ccccc2C)ccc1N`, the AC50 was 5.45 µM (active).

Turning to `OCCCl`, the compound was classed as inactive.

As for `Clc1ccccc1Cl`, the outcome was inactive.

In the case of `CCCCCCCCOC(=O)c1ccc(C(=O)OCCCCCCCC)c(C(=O)OCCCCCCCC)c1`, the outcome was inactive.

Turning to `C=CCc1ccc2c(c1)OCO2`, the compound was classed as inactive.

Regarding `Cc1cccc(N)c1N`, the call was inactive.

In the case of `Clc1ccc(Cl)c(Cl)c1`, the compound was classed as inactive.

In the case of `N#CC(Br)(Br)C(N)=O`, the compound was called inactive.

With `COP(=S)(OC)SCN1C(=O)c2ccccc2C1=O`, the compound was classed as inactive.

With `c1ccc2c(c1)oc1ccccc12`, the compound was called inactive.

With `CNC(=O)Oc1cccc2c1OC(C)(C)C2`, the call was inactive.

Regarding `CCCCC(CC)COC(=O)c1ccc(C(=O)OCC(CC)CCCC)c(C(=O)OCC(CC)CCCC)c1` (stereo not given), the result was inactive.

For the compound `CCC[CH2][Sn]([Cl])([CH2]CCC)[CH2]CCC`, the AC50 was 3.21 µM (active).

These data come from PubChem BioAssay (EPA / NIEHS).
